# Source: PubChem (National Center for Advancing Translational Sciences (NCATS))
# In the library only some 4.6% were active in any assay of this set; here they are far more common.
# D1 PAM: human D1 dopamine receptor positive modulation | P21728 | HEK293 TREx D1 cells, calcium flux, dopamine EC20 potentiation | potentiation, % at 10 µM | hit rate 0.036% among 360,000; in the data active means potentiation above about 30%; further: 0% is about no effect
# TRHR enhancer: allosterically enhances the human TRH receptor. enhancement, % at 2 µM. P34981. hit rate 0.66% among 360,000. TRHR cells, fluo-8 calcium fluorescence, EC20 TRH enhancement; in the data active means enhancement above about 30%; further: 0% is about no effect
# Target sequence (P34981 whole entry, looked up): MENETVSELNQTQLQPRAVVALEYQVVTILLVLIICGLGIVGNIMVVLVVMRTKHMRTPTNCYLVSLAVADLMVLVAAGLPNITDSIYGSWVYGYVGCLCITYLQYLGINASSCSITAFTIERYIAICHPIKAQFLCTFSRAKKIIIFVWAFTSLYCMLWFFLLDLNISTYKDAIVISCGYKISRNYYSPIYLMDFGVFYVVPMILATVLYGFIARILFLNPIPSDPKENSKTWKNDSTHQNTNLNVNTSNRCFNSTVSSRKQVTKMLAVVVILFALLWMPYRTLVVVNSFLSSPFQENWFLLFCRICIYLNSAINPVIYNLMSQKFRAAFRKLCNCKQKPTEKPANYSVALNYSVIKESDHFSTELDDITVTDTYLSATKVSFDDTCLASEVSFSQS
#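 Enhancer read-out: after compound pinning and an initial kinetic agonist-mode read, an EC20 of TRH (10 nM final) was injected and fluo-8 calcium signal (Ex 480/Em 530) followed at 1 s/cycle for 100 cycles in TRHR-expressing cells.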
# TRHR agonist: TRH receptor (human) agonism. AID 493084. hit rate 0.18% among 360,000. TRHR cells, calcium flux fluo-8, FDSS agonist mode. P34981. activation, % at 2 µM; further: 0% is about no effect
#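 Read-out: compound-evoked intracellular calcium rise in TRHR cells, fluo-8 dye, kinetic FDSS fluorescence at 1 s/cycle following a 10-cycle baseline. Cells cultured overnight before dye loading (30 min–1.5 h, RT).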
# D1 antag: antagonists of human D1 dopamine receptor; hit rate 3.2% among 360,000; activity change, negative = inhibition, % at 10 µM; AID 504652; P21728; HEK293 TREx D1 cells, calcium flux, dopamine EC80; stronger effect = lower value; in the data active means activity change below about -30%; further: on the % scale 0 is the no-effect control and ±100 the full control effect
#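 Calcium flux readout: force-coupled, inducible Hek293 Trex D1 line, cells induced overnight at 30 C with tetracycline, dye-loaded 30–90 min at RT. Antagonism scored against EC80 dopamine challenge given 180 s after compound.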
# D1 ag: agonists of human D1 dopamine receptor | HEK293 T-REx D1 cells, calcium flux, agonist mode | activation, % at 2 µM | P21728 | hit rate 1% among 360,000; further: 0% is about no effect
#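 Inducible HEK293 T-REx D1 cells, force-coupled to calcium signalling, were plated at 4000 cells/well with tetracycline and held overnight at 30 C. After no-wash calcium dye loading, compound-evoked calcium rise over 180 s flagged agonists.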
# The depositor's hits bear a star; . = no result shown. Unless noted, no stated cut-off is given here; in the data, active means activation above about 30%; inactive means the rest.
SMILES,D1 PAM,TRHR enhancer,TRHR agonist,D1 antag,D1 ag
Cc1ccccc1NC(=O)CSc1nccn1C,-3,25,1,-22,1
Cc1ccc(NC(=O)C(=O)NCCc2c[nH]c3ccccc23)c(C)c1,2,11,4,5,30*
CCOc1ccccc1NC(=O)c1cc2cc(C)ccc2n1C,7,19,1,-7,3
CNC(=O)COC(=O)c1ccccc1C(=O)c1ccc(Cl)c([N+](=O)[O-])c1,-5,-7,-1,-13,1
CCOC(=O)c1ccc(-c2ccc(/C=C(\C#N)C(=O)Nc3c(C)cccc3Cl)o2)cc1,2,3,1,4,4
Nc1c(C(=O)CSc2nccn2-c2cccc(F)c2)c(=O)[nH]c(=O)n1C1CC1,-3,-5,0,-31*,3
CCOC(=O)c1cc(-c2ccccc2)sc1NC(=O)CC(C)C,-6,-2,1,-31*,2
COc1ccccc1C(=O)Nc1ccc(C(=O)OCc2cc(=O)n3c4c(sc3n2)CCCC4)cc1,4,-3,1,0,-1
O=C(CCCc1ccccc1)Nc1cccc([N+](=O)[O-])c1,-11,-9,0,-37*,14
Nc1cc(=O)nc(SCC(=O)Nc2ccc(F)cc2)n1-c1ccc(Cl)cc1,0,-3,0,-6,-1
Cc1cc(NC(=O)CSc2nc3ccccc3c(=O)n2CCCC(=O)NCc2ccccc2)n[nH]1,-5,-3,1,-35*,4
CCN1C(=O)c2ccccc2Sc2ccc(NC(=O)c3ccc(C)c(F)c3)cc21,-8,-22,0,-72*,0
Cc1nc(C/C(=N\N)c2ccc(O)cc2O)cs1,-3,-2,1,-32*,3
CS(=O)(=O)c1ccc(Cl)c(C(=O)NC2CCSc3ccccc32)c1 (stereo not given),-9,-1,0,-45*,1
COc1ccccc1NC(=O)Cn1nnc(-c2ccccc2NS(=O)(=O)c2ccccc2)n1,2,0,0,-15,4
COc1ccccc1CNC(=O)c1cccn1-c1nnc(N2CCCCC2)s1,-3,-10,-1,-3,5
Cc1nonc1NC(=O)CSc1nc2c(C)cccc2cc1C#N,-5,1,17,-8,43*
CCCS(=O)(=O)c1c(S(=O)(=O)CCC)c2cc(C(C)(C)C)ccn2c1C(=O)c1ccc(OC)c(OC)c1,-1,7,-1,3,22
O=C(C1CCCCC1)N(Cc1cccnc1)c1nc2ccc(Cl)cc2s1,0,-1,0,.,3
O=C(/C=C/c1cccc([N+](=O)[O-])c1)c1cccs1,-8,0,0,7,0
O=C(OC1CCOC1=O)c1cccc(S(=O)(=O)Nc2cccc(Cl)c2)c1 (stereo not given),-4,0,0,-32*,11
COC(=O)c1sccc1S(=O)(=O)N(CC(=O)NCc1ccccc1)c1ccc(C)cc1,-5,-8,0,-22,1
O=c1c2ccccc2nc(-c2ccco2)n1CCc1ccc(O)cc1,-7,-4,0,-41*,3
C/C(=N\NC(=O)c1c(C)nc2ccccn12)c1ccc(O)cc1O,-6,40*,3,-24,2
CC(C)c1nn2c(=O)cc(COC(=O)c3cccc(NC(=O)c4ccccc4F)c3)nc2s1,-1,-1,0,18,3
SMILES,D1 PAM,TRHR enhancer,TRHR agonist,D1 antag,D1 ag
CSc1ccc(COC(=O)c2cc([N+](=O)[O-])ccc2N2CCOCC2)cc1,-7,4,1,-22,9
O=C(NC1CCCC1)C(c1ccncc1)N(C(=O)Cc1cccs1)c1cccc(F)c1 (stereo not given),-4,1,-1,-32*,1
COc1cc(NC(=O)Cc2c(C(=O)O)n(C)c3ccccc23)cc(OC)c1OC,-10,-5,0,-106*,1
COc1ccc(C2Nc3ccc4ccccc4c3-c3c2c(=O)oc2ccccc32)cc1 (stereo not given),0,-2,0,-3,4
CCOC(=O)c1c(C)[nH]c(C(=O)CN2C(=O)NC(C)(c3ccc(C)cc3)C2=O)c1C (stereo not given),0,12,4,1,54*
CC(=O)Nc1sc(/C(C#N)=C\c2cccc(Cl)c2)nc1-c1ccc(C)cc1,-6,-4,67*,-45*,244*
CCOc1ccccc1NC(=O)CN(CCc1ccccc1)S(=O)(=O)c1ccc(C)cc1,1,-2,-1,-16,27
Cc1ccc2[nH]c(-c3ccccc3)cc(=O)c2c1,-5,-2,0,-18,-1
CC(CC(=O)O)CC(=O)Nc1ccccc1C(=O)O (stereo not given),-4,-4,0,-30*,4
CC(=O)N1c2ccc(S(=O)(=O)NCc3ccc(Cl)cc3)cc2CC1C (stereo not given),-5,-1,0,-32*,8
COc1ccc(NC(=O)/C(C#N)=C/c2c(C)nn(-c3ccc(F)cc3)c2Cl)cc1OC,-17,8,0,-32*,1
O=C(O)COn1c(-c2ccccc2)nc2ccc(Cl)cc21,-4,-4,0,-8,1
COc1ccc(CNC(=O)CSc2nnc(C)c3c(C)n(-c4ccccc4)nc23)c(OC)c1,-2,0,0,-16,1
Cc1ccc(C)c(Cn2cnc3ccccc3c2=O)c1,0,5,-1,-4,0
Cc1ccc(NS(=O)(=O)c2cc(C(=O)N(C)C)ccc2C)cc1C,4,17,0,-37*,0
Cc1ccc(Cl)cc1-n1ncc2c(NCCCc3ccccc3)ncnc21,-3,-5,1,-36*,8
COc1ccc(NC(=O)c2sc3nc(-c4ccc(OC)cc4)cc(C(F)(F)F)c3c2N)cc1,-1,9,4,-9,11
CCOC(=O)c1ccc(NC(=O)CC2COc3ccccc3O2)cc1 (stereo not given),1,10,1,-30*,0
COc1ccc(CNC(=O)CCc2c(C)c3cc4c(C)c(C)oc4cc3oc2=O)cc1,-1,-1,-2,-36*,0
CCOC(=O)Cn1c(=O)n(C2CCCCC2)c2nc(-c3ccc(C(C)C)cc3)nc(C(N)=O)c21,0,-4,0,-51*,0
O=C(COc1ccc(/C=N/NC(=O)c2ccncc2)cc1)Nc1cccc([N+](=O)[O-])c1,-9,0,0,-32*,0
Cc1nn(CC(=O)NCc2ccccc2Cl)c(=O)c2cccn12,0,-4,0,-7,2
Cc1ccc(-c2cn3c(n2)sc2cc(C(=O)NCc4cccs4)ccc23)cc1,-1,-3,0,3,3
Cc1ccc(C(=O)Nc2ccc3nc(SCC(=O)N4CCCc5ccccc54)sc3c2)cc1,0,-1,0,-6,8
